Screens (PubChem BioAssay)
ATXN viability = cell viability loss in ATXN counter-screen. S2 cells (HEK-293 line with an ATXN2-luciferase reporter) viability, CellTiter-Fluor protease fluorescence, 24 h. Potency, µM (highest dose often 56.7 µM), hits mostly cytotoxic. actives 0.49% (n = 400,000); note: potency is the fitted concentration of half-maximal effect; nearly all actives have a fitted effect of over 40% in size
TGFb SMAD3 inh = inhibitors of TGF-b signaling. HepG2 CAGA-GFP TGF-b/SMAD3 reporter, GFP fluorescence, 18 h; TGF-beta stimulated, 500 pg/mL final. actives 1.2% (n = 410,000). Potency, µM (series often up to 46.1 µM), inactives show at the top dose activity, negative = inhibition, most hits filed as inhibitors; note: potency is the fitted concentration of half-maximal effect; % is set by controls: 0 for no effect and ±100 for the full control effect; nearly all actives have a fitted effect of over 65% in size
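Inhibition of TGF-beta-driven CAGA-GFP reporter expression in HEPG2 cells is measured by cellular GFP fluorescence after 18 h stimulation with 500 pg/mL recombinant TGF-beta in 1% FBS medium at 37 degrees C.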
ATXN2 expr inh = reduces ATXN2 reporter expression in HEK-293 cells; HEK-293 ATXN2-luciferase reporter, luminescence, 24 h; Potency, µM (series often up to 57 µM), for inactives: at the top dose activity change, negative = inhibition, hits mostly inhibitors; actives 0.72% (n = 360,000); AID 1745845; note: potency is the fitted concentration of half-maximal effect; % is set by controls: 0 for no effect and ±100 for the full control effect; nearly all actives have a fitted effect of over 55% in size
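ATXN2-luciferase reporter cells (luciferase flanked by upstream and downstream ATXN2 gene portions) were treated 24 h at 37 °C with compounds at up to 57 uM. SteadyGlo luminescence gave expression; GF-AFC fluorescence gave viability.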
IDH1 R132H inh = inhibitors of human mutant IDH1 R132H. O75874. IDH1-R132H enzyme, NADPH consumption, diaphorase/resazurin fluorescence. Potency, µM (highest dose often 76.6 µM), for the others: at the highest dose activity change, negative = inhibition, most hits filed as inhibitors. actives 0.093% (n = 390,000); note: potency is the fitted concentration of half-maximal effect; % is set by controls: 0 for no effect and ±100 for the full control effect; nearly all actives have a fitted effect of over 65% in size
Target sequence (O75874 whole entry R132H, stated change not applied): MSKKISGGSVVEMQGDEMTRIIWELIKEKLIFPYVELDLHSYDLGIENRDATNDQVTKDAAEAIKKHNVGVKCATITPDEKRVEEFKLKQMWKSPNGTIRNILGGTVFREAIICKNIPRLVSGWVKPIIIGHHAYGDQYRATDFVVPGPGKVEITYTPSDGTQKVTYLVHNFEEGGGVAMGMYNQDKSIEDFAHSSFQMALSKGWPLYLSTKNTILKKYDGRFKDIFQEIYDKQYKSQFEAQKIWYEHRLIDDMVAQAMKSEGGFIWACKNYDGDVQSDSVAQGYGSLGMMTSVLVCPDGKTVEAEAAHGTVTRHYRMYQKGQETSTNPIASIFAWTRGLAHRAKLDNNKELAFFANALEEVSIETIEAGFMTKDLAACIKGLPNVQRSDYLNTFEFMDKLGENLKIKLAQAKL
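IDH1-R132H (0.5 ug/mL dispensed) in pH 7.5 Tris buffer was preincubated 30 min with compound, then given a substrate mix of 0.016 mM NADPH and 2 mM alpha-KG for 80 min at room temperature; remaining NADPH was read by diaphorase/resazurin fluorescence.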
LDHA block = blocks human lactate dehydrogenase A | AID 1347041 | activity change, % (values are at about 110 or 230 µM) | actives 0.15% (n = 480,000) | purified LDHA, NADH/diaphorase-resazurin fluorescence; hits give low values | P00338; in the data active = activity change below about -30%; inconclusive = mostly about -25% to -30%;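 note: plate controls were DMSO wells for no effect and wells without enzyme for full effect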
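LDH5 2 nM; NADH 0.06 mM, pyruvate 0.2 mM; 200 mM Tris pH 7.4, EDTA, Tween-20; 5 min RT. Detection: diaphorase 0.133 mg/mL + resazurin 37 µM, fluorescence ex540/em590 at 0 and 20 min; normalized to enzyme-free and DMSO wells.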
HepG2 tox = HepG2 cytotoxicity, counter-screen for TGF-b inhibitors; Potency, µM (top dose mostly 46.1 µM), inactives show at the top dose activity change, negative = cytotoxicity, hits mostly cytotoxic; actives 0.76% (n = 410,000); HepG2 CAGA-GFP viability, ATP luminescence, 18 h; note: potency is the fitted concentration of half-maximal effect
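CellTiter-Glo luminescence gave cytotoxicity after 18 hours at 37 degrees C. The cells were HepG2 CAGA-GFP in 1% FBS DMEM, stimulated with 500 pg/mL TGF-beta after compound addition. %Activity was normalised to no-cell wells (complete cell-killing) and DMSO (no toxicity), and curves were fitted and classified.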
* hit, by the source's call; i = inactive; ? = inconclusive; nt = no result shown; ! = a repeat was not active. Rows were chosen to be rich in hits. Some 2.2% of all compounds tested hit in one or more screens of this group. Unless noted, calls come from the whole dose curve; as a rule, active = well fitted curve in the direction sought with a large enough effect; inconclusive = small, poorly fitted or top-dose-only effect, or another doubt; inactive = no such curve, though single readings can be large; an effect the other way counts as inactive or inconclusive.

SMILES	ATXN viability	TGFb SMAD3 inh	ATXN2 expr inh	IDH1 R132H inh	LDHA block	HepG2 tox
Cc1ccc(-c2nnn(CC(=O)N(c3ccc(F)cc3)C(C(=O)NC(C)(C)C)c3ccco3)n2)o1 (centres undefined)	i	0%	0%	0%	-4	13%
NC(N)=N/N=C/c1ccc(OCc2ccccc2)cc1	?	?	?	5%	-3	13µM*
CCC1C(=O)Nc2ccccc2N1C(=O)COc1ccccc1 (centres undefined)	i	7%	1%	1%	1	4%
COc1cc2nc(NC(=O)c3ccc(Cl)cc3)sc(=O)c2cc1OC	?	-1%	-35%	1%	-5	-3%
Cc1ccc(C(=O)CC2(O)C(=O)N(C)c3ccccc32)o1 (centres undefined)	i	-18%	1%	10%	-4	-27%
Cc1cccc(-n2ncc3c(N4CCOCC4)ncnc32)c1	i	15%	10µM*	11%	0	-2%
COc1ccc(CNc2nc(-c3ccc(OC)c(OC)c3)cc(C(F)(F)F)n2)cc1	i	?	1%	-1%	5	-24%
COc1ccc(S(=O)(=O)Nc2ccc3c(c2)C(=O)N([C@H](C)CO)C[C@H](C)[C@@H](CN(C)C(=O)Nc2ccc4c(c2)OCO4)O3)cc1	i	3%	4%	0%	-1	-15%
COc1cccc(-n2nc(C#N)c(Cl)cc2=O)c1	32µM*	6.3µM*	22µM*	4%	2	18µM*
O=C(Nc1ccccc1)N1CCN(Cc2ccc(Cl)cc2)CC1	?	1%	nt	5%	-7	-4%
Oc1ccc(-c2n[nH]c(=S)n2-c2ccc3c(c2)OCCO3)c(O)c1	i	14µM*	?	3%	9	-48%
Cc1ccccc1Oc1cc(-n2ncc(Cl)c(Cl)c2=O)ncn1	7.9µM*	4µM*	7.9µM*	-4%	-8	7.1µM*
Cc1ccc(-c2c(C(=O)NCCc3ccc(Cl)cc3)oc(=O)c3ccccc23)cc1	i	11µM*	-38%	-7%	-1	-2%
NC(=O)c1cccc(Nc2nc(C(N)Cc3ccc(C(F)(F)F)cc3)cs2)n1 (centres undefined)	?	?	28µM*	nt	-14	-103%
CC(=O)c1ccc(N2CCN(S(=O)(=O)c3ccc4c(c3)C(Cl)(Cl)C(=O)N4)CC2)cc1	i	22µM*	-3%	nt	16	-93%
CCOC(=O)CNC(=O)NCc1cccn1Cc1ccccc1	nt	nt	nt	nt	-3	nt
CC1=C(C(=O)N(C)C)CC(CC(=O)NCc2cccc3ccccc23)C(=O)N1Cc1ccc(C(C)(C)C)cc1 (centres undefined)	?	?	?	nt	-1	-29%
COc1ccc(NC(=O)C[C@@H]2C(=O)N(c3ccc(OC)cc3)CC2(C)C)cc1	i	7%	-15%	-6%	-14	-13%
CCn1c(C)nc2cc(-c3nc4n(n3)Cc3ccccc3-4)ccc21	i	-11%	0.4µM*	7%	2	1.3µM*
NC(COCc1ccccc1)c1csc(Nc2cc(Oc3ccccc3)ncn2)n1 (centres undefined)	?	?	?	nt	-10	-101%
COc1ccc(NC(=O)c2ccc(NC(=O)c3cccs3)cc2)cc1	?	-2%	?	1%	-3	-17%
COc1cc(NC(=O)CN2C(=O)COc3ccc(S(=O)(=O)NC4CCCC4)cc32)cc(OC)c1	i	-23%	8%	16%	1	-8%
CCOC(=O)c1c(-c2ccc(C)cc2)csc1NC(=O)CCN1CC(C)OC(C)C1 (centres undefined)	i	?	-24%	5%	-11	20µM*
COc1ccc(-c2nc(CSCC(=O)NC3CCC(C)CC3)c(C)o2)cc1OC (centres undefined)	nt	nt	nt	nt	1	nt
COC(=O)C(=Cc1ccccc1[N+](=O)[O-])C(=O)OC	16µM*	?	nt	-8%	-6	-41%
SMILES	ATXN viability	TGFb SMAD3 inh	ATXN2 expr inh	IDH1 R132H inh	LDHA block	HepG2 tox
Cc1ccc(-c2nc3sccn3c2Nc2ccc(C)c(C)c2)cc1	i	6%	8%	?	-4	-6%
COc1ccccc1CC(=O)Nc1ccc2nc(N3CCC(C)CC3)cc(C)c2c1	i	-3%	-3%	-5%	-2	-7%
Cc1ccc(C(=O)Nc2ccc(CN3CCN(C)CC3)c(C(F)(F)F)c2)cc1C#Cc1cnc2cccnn12	nt	nt	19µM*	nt	nt	nt
Cc1ccccc1OCC(=O)N1N=C(C(F)(F)F)CC1(O)C(C)(C)C (centres undefined)	i	?	-26%	2%	5	11µM*
Cc1cccc(-n2ncc3c(N4CCN(c5ccccc5)CC4)ncnc32)c1	nt	-15%	nt	-2%	-6	-8%
CCCCCC(=O)N/N=C/c1ccc([N+](=O)[O-])o1	i	?	-26%	-2%	20	10µM*
O=C1/C(=C/c2cccnc2)Oc2cc(OS(=O)(=O)c3ccccc3)ccc21	i	?	24%	?	0	-34%
COc1cc(-c2nnc(SCCOc3ccc(Cl)cc3C)o2)cc(OC)c1OC	i	0%	-4%	6%	-13	11µM*
CCc1nc2ccc(C(=O)Nc3cc(-c4ccccc4)ccc3OC)cn2c1N(CC)CCN(C)C	nt	?	?	nt	-4	14µM*
CCCCOc1cccc(OCC(=O)Nc2nc3ccccc3[nH]2)c1	i	14µM*	-17%	6%	-3	13µM*
O=C(N/N=C/c1ccccc1Br)c1cccs1	nt	nt	nt	nt	-15	nt
O=C(NCc1ccco1)c1ccc(Cn2c(SCc3ccccc3F)nc3cccnc32)cc1	nt	13µM*	nt	-1%	0	-36%
O=C(/C=C/c1ccc[nH]1)c1ccc(F)cc1	i	-5%	12%	-13%	-3	-15%
C/C(=N\NC(=O)c1ccc(O)cc1)c1cc2ccccc2o1	i	5%	0%	-6%	-4	-10%
Cc1nc(-c2ccc(S(=O)(=O)Nc3cccc(Cl)c3)cc2)co1	i	-15%	2%	3%	-3	-11%
Cn1nc(-c2ccc(OCC(=O)N3CCOCC3)cc2)c2ccccc2c1=O	nt	nt	nt	nt	-31*	nt
COc1ccc(C(CCNCc2ccccc2)c2ccc(F)cc2)cc1 (centres undefined)	i	18µM*	-31%	3%	-7	-60%
COc1ccc(CCNC(=O)COc2ccc(S(=O)(=O)NC3CCCCC3)cc2Cl)cc1	nt	14µM*	?	4%	5	-38%
CCCCN(CCCNc1ncnc2nc[nH]c12)c1ccccc1	?	?	?	-4%	-4	3.2µM*
O=C(Nc1ncccn1)c1cc([N+](=O)[O-])cc([N+](=O)[O-])c1	i	-8%	1%	6%	5	-11%
